Screening data from PubChem.
Marburg entry inh – Marburg virus entry inhibition. Potency, µM (series often up to 37.8 µM), for the others: at the highest dose activity change, negative = inhibition, usual class: inhibitors. AID 540276. Marburg virus pseudotyped entry inhibition, cell reporter. hit rate 1.8% among 300,000; calls by dose curve; tested in HEK293 cells
VACV mCherry inh – inhibitors of vaccinia virus infection (mCherry reporter signal) | Potency, µM (titrated, usually from 36.5 µM), inactives show top-dose activity change, negative = inhibition, usual class: inhibitors | hit rate 0.63% among 310,000 | Vaccinia virus mCherry reporter infection, fluorescence | AID 720579; calls by dose curve; tested in A549 cells; further: nearly all actives have a fitted effect of over 35% in size
Vaccinia Venus – vaccinia inhibition (Venus reporter) | Vaccinia virus Venus reporter expression, fluorescence | Potency, µM (highest dose often 36.5 µM), without a hit: at the highest dose activity change, negative = inhibition, hits mostly inhibitors | hit rate 0.46% among 330,000 | AID 720580; calls by dose curve; tested in A549 cells; further: nearly all actives have a fitted effect of over 30% in size
Sm TGR inh – S. mansoni TGR enzyme inhibition; Q962Y6; purified TGR, DTNB reduction, TNB absorbance 405 nm; Potency, µM (top dose mostly 114 µM), inactives show top-dose activity change, negative = inhibition, usual class: inhibitors; hit rate 3% among 360,000; active means well fitted inhibition curve with a large enough effect; inconclusive means small, poorly fitted or top-dose-only effect; inactive means no such curve, though single readings can be large or run the other way; further: nearly all actives have a fitted effect of over 60% in size
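First, TGR (20 nM dispensed) and NADPH were mixed with compound. Second, a 15 min room-temperature incubation followed. Third, further NADPH and then DTNB were added to start the reaction. Finally, TNB absorbance was monitored kinetically.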
FMDV inh – blocks foot and mouth disease virus; FMDV antiviral cell-based qHTS; Potency, µM (highest dose often 57.9 µM), for the others: at the highest dose activity change, negative = inhibition, most hits filed as inhibitors; hit rate 1.2% among 410,000; calls by dose curve; tested in HEK293T cells; further: read-out not given here; nearly all actives have a fitted effect of over 45% in size
LASV entry inh – inhibitors of Lassa virus binding or cell entry; Potency, µM (titrated, usually from 37.9 µM), for the others: at the highest dose activity change, negative = inhibition, most hits filed as inhibitors; hit rate 1.2% among 300,000; Lassa virus pseudotype entry inhibition, cell reporter; calls by dose curve; tested in HEK293 cells; further: nearly all actives have a fitted effect of over 50% in size
Active calls of the source: *; i = inactive; ? = inconclusive; . = not tested or not shown; [ ] = another dose, or the depositor's remark. Compounds with a hit are over-represented: about 5.4% of the library has one in this group of screens. On the % scale 0 is the no-effect control and ±100 the full control effect; potency means the concentration at half of the fitted maximal effect.

SMILES	Marburg entry inh	VACV mCherry inh	Vaccinia Venus	Sm TGR inh	FMDV inh	LASV entry inh
COc1cc(NS(=O)(=O)c2ccc(NC(=O)c3ccco3)cc2)nc(OC)n1	0%	i	-8%	6%	25%	5%
CCCCCC(=O)N1C[C@@H](n2cc(COC(=O)c3ccccc3)nn2)[C@H](O)C[C@H]1c1ccccc1	.	.	.	.	.	3%[46.1 µM]
COc1cc(NC(=O)CSc2ccc(-c3ccco3)nn2)cc(OC)c1	.	.	.	32µM*	?	.
C=CCOc1ccc(/C(O)=C2\C(=O)C(=O)N(CCN(C)C)C2c2cccs2)cc1 (stereo unspecified)	7%[46.1 µM]	i	-3%	?	27%	10%
COc1cc(OC)c(OC)cc1/C=C1\CC(C)C/C(=C\c2cc(OC)c(OC)cc2OC)C1=O (stereo unspecified)	.	.	.	-30%	13µM*	.
CCC(C)[C@H]1CNCCN1CCc1cc(C(F)(F)F)cc(C(F)(F)F)c1 (stereo partly specified)	.	?	16µM*	1%	-14%	.
COc1ccc(OCc2cccc(C(=O)O)c2)cc1	?	-14%	-10%	2%	1µM*	?
O=C(CSc1ccc2ccccc2c1)N1CCN(c2ccc(O)cc2)CC1	.	.	.	50µM*	7%	.
Cc1ccc(NC(=S)N(Cc2cccs2)Cc2cc3cc(C)ccc3[nH]c2=O)cc1	4.5µM*	i	-8%	-5%	0%	7.1µM*
COc1cc(=O)n2c(c1C(=O)NCc1ccco1)CCN(Cc1c(F)cccc1F)CC2	.	i	-15%	.	-17%	.
COc1ccc(-n2c(-c3ccc(Cl)cc3)c[n+]3c2CCCCC3)cc1	3%	.	.	-1%	0%	.
Cc1ccc(C(=O)Nc2cc3c(cc2C)n(C)c(=O)c(=O)n3C)cc1	.	-10%	-8%	-5%	0%	8%[46.1 µM]
CN(C)c1ccc(/C=C/c2cc[n+](C)c3ccccc23)cc1	7.9µM*	i	i	.	8.9µM*	?
COc1cc(OC)c(OC)cc1CNc1sc2c(c1C(=O)Nc1ccccc1OC)CCC2	.	-17%	-6%	-23%	0%	-14%[46.1 µM]
CCOC(=O)c1ccccc1N/C=C/C(=O)c1cccs1	?	-26%	-20%	8%	14%	-3%
Cc1ccc(-c2cn(-c3ccc(Cl)cc3)c(S(=O)(=O)CC(=O)Nc3ccccc3)n2)cc1	?	?	?	5%	25%	-21%[46.1 µM]
O=C(N/N=C/c1ccc([N+](=O)[O-])o1)c1ccccc1NS(=O)(=O)c1cccs1	.	.	.	28µM*	?	.
Cc1ccc(C(=O)OCC(=O)NCc2ccco2)cc1	6%	1%	2%	-5%	15%	16%
CC(=O)C1=C(C)N(CC#C[Si](C)(C)C)C(=O)N(C(C)=O)C1c1ccccc1 (stereo unspecified)	-12%[14.2 µM]	.	.	.	.	?
COc1ccc(-c2noc(CSc3nnc(CCc4ccccc4)n3-c3ccccc3)n2)cc1OC	-1%	-15%	-25%	-6%	.	4.1µM*
O=C(NOC(=O)c1ccccc1F)c1ccc(OC(F)F)cc1	?	i	-16%	-7%	0%	10%[46.1 µM]
O=C(CNC(=O)c1ccc(Br)o1)Nc1ncccc1O	29%	-15%	-1%	45µM*	1%	6%
O=C(c1ccc2[nH]ccc2c1)N1CCOc2ccc(CN3CCN(c4ccccn4)CC3)cc2C1	.	?	-26%	.	25µM*	.
C#CCCOC(=O)N1C2=NC3=C(C(=O)N(Cc4ccc5c(c4)OCO5)C3=O)C3N(C)c4ccccc4[C@]23C[C@H]1CO (stereo partly specified)	-23%[14.2 µM]	.	.	.	.	?
CC(NC(=S)NC(=O)c1ccccc1)c1ccccc1 (stereo unspecified)	.	.	.	.	-15%	.
COCCNC(=O)CCC(=O)N1Cc2cccc(OC)c2Oc2ncccc21	.	-5%	-4%	12%	0%	-1%[46.1 µM]
Cc1ccc(NC(=O)Cn2ncn3c(cc4ccccc43)c2=O)cc1C	13µM*	-12%	-11%	0%	6%	.
CN(C)c1ccc(CC2C(=O)Nc3ccccc32)cc1 (stereo unspecified)	25%[46.1 µM]	-14%[7.34 µM]	-6%[7.34 µM]	14µM*	50%	-9%
